# sEH inh = soluble epoxide hydrolase (human) inhibition; P34913; recombinant human sEH enzymatic activity assay; inhibition, % at 2 µM; actives 0.34% (n = 91,000); AID 707; in the data active = inhibition above about 80%
# sEH activator = soluble epoxide hydrolase (human) activation | P34913 | purified human sEH enzymatic activity, activator screen | activation, % at 2 µM | actives 0.04% (n = 91,000) | AID 717; in the data active = activation above about 37%
# CYP2C19 inhib = blocks human cytochrome P450 2C19. P33261. CYP2C19 Supersomes, luciferin-H EGE luminescence, 30 min. inhibition, % at 5 µM. actives 21% (n = 96,000). AID 778;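 active = CYP2C19 inhibition above a set limit at 5 µM in the primary screen, cut at about 50% in these data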;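 also: plate controls were negative control wells for no effect and 2.5 mM tranylcypromine positive control for full effect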
# CYP2C19 act = cytochrome P450 2C19 (human) activation; P33261; recombinant CYP2C19, luciferin-H EGE luminescence; active compounds read high; 0 = fully inhibited enzyme, 1 = untreated enzyme; activation factor at 5 µM; 96,000 tested, under 10 active; AID 1025;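 active = activation factor of at least 2 at 5 µM in the primary screen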;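 also: 0 = wells with 2.5 mM tranylcypromine and 1 = vehicle-only wells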
# CYP2C9 inhib = human CYP2C9 inhibition. P11712. CYP2C9 Supersomes, luciferin-H conversion, luminescence. inhibition, % at 5 µM. actives 20% (n = 96,000);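 active = blocking of liver enzyme CYP2C9 beyond about 50% at 5 µM, limit read from the data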
# Target sequence (P11712 whole entry, looked up): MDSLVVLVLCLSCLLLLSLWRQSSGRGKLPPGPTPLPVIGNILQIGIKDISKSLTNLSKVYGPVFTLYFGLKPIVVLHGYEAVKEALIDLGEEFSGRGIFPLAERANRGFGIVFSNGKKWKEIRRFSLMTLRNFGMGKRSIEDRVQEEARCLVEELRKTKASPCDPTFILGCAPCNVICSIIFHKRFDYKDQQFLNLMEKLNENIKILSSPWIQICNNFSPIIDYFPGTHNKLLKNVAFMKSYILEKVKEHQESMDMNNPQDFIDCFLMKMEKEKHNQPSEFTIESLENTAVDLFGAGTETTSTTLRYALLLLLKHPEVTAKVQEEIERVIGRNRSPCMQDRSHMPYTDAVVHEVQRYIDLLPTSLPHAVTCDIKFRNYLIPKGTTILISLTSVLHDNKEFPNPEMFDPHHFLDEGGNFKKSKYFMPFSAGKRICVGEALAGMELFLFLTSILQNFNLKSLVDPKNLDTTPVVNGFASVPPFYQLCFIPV
# CYP2C9 act = activators of human CYP2C9 | AID 1024 | activation factor at 5 µM | recombinant CYP2C9, luciferin-H conversion, luminescence; active compounds read high; factor 1 = untreated enzyme, 0 = blocked | actives 1.4% (n = 96,000);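 active = activation factor of 2 or more for CYP2C9 at a 5 µM dose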;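 also: 0 = sulfaphenazole-blocked wells and 1 = vehicle-only wells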
# Numbers without * were called inactive; x = no result shown. Only some compounds are listed: those with a hit (about 27% of all), similar ones and a draw of the others.
SMILES,sEH inh,sEH activator,CYP2C19 inhib,CYP2C19 act,CYP2C9 inhib,CYP2C9 act
COc1ccccc1OC1=NS(=O)(=O)c2ccccc21,-6,6,-15,1.2,-12,1.1
O=S(=O)(NCc1ccc(Cl)cc1)c1ccc(Cl)nc1,-10,10,90*,0.1,17,0.8
CCCCNC(=O)CSc1nc2cc3c(cc2c(=O)n1CCCN(CC)CC)OCO3,x,x,-6,1.1,10,0.9
CCc1ccc(NC(=O)COn2nnc3ccc(S(=O)(=O)N(C)C)cc32)cc1,3,-2,82*,0.2,82*,0.2
N#CC1=C(SCC(=O)c2ccccc2)NC2=C(C(=O)CCC2)C1c1ccco1 (stereo unspecified),x,x,94*,0.1,92*,0.1
COc1ccc(C(C)NC(=O)c2ccccc2)cc1 (stereo unspecified),6,-8,75*,0.3,5,0.9
CC(=O)Nc1ccc(OCC(O)CN2CCN(c3cccc(Cl)c3)CC2)cc1 (stereo unspecified),-7,6,34,0.7,56*,0.4
CCOC(=O)c1cnc(-n2nc(C)cc2C)nc1NCc1ccc2c(c1)OCO2,-11,11,33,0.7,62*,0.4
O=C(NCc1ccncc1)c1nnc(Cc2c(F)cccc2Cl)o1,0,-1,80*,0.2,83*,0.2
O=C1c2ccccc2-c2c1cccc2C(=O)N1CCOCC1,0,0,x,x,x,x
CCOC(=O)c1cnc(NCc2ccccc2)nc1C,x,x,51*,0.5,62*,0.4
CCOC(=O)N1CCN(CCC(=O)c2ccc(Cl)cc2)CC1,4,1,37,0.6,64*,0.4
O=C(Oc1cccnc1)c1cc(S(=O)(=O)N2CCCCC2)ccc1Cl,9,-8,1,1,11,0.9
COc1ccc(N2CCN(C(=O)CSc3nnc(C)c(=O)[nH]3)CC2)cc1,x,x,4,1,13,0.9
O=C(c1cccc(COc2ccc(Cl)cc2Cl)c1)N1CCN(c2ccccn2)CC1,-18,18,54*,0.5,70*,0.3
COCc1nc2sc(C)c(C)c2c(=O)[nH]1,6,-6,x,x,x,x
O=C(Cn1nc(C(F)(F)F)c2c1CCCCC2)N1CCOCC1,-4,7,30,0.7,4,1
NC(=O)NC(c1ccccc1)c1ccccc1,2,1,80*,0.2,28,0.7
CCOC(=O)c1cc(-c2nnc(-c3ccc(Cl)cc3)o2)c(C)nc1C,-16,13,16,0.8,9,0.9
CC(N=c1ccccn1C(=O)Nc1cccc(C(F)(F)F)c1)c1ccco1 (stereo unspecified),-2,0,32,0.7,26,0.7
COc1cccc(C2CC(C(F)(F)F)n3ncc(C(=O)NCC4CCCO4)c3N2)c1 (stereo unspecified),-5,6,33,0.7,60*,0.4
CS(=O)(=O)N1CCN(C2Cc3ccccc3C2)CC1,-8,6,57*,0.4,8,0.9
O=C1C2C3C=CC(C3)C2C(=O)N1c1n[nH]c(CCc2ccccc2)n1 (stereo unspecified),-1,3,-2,1,2,1
Cc1nn(C(C)C(=O)NCc2ccccc2Cl)c(=O)c2c1sc1ccccc12 (stereo unspecified),-10,9,88*,0.1,97*,0
COc1ccc(Cl)cc1N1C(=O)/C(=C\c2sccc2C)N=C1SCC(=O)NC1CC1,0,1,97*,0,97*,0
SMILES,sEH inh,sEH activator,CYP2C19 inhib,CYP2C19 act,CYP2C9 inhib,CYP2C9 act
CCOc1ccc(S(=O)(=O)N(C)c2ccc(OCC(=O)N3CCOCC3)cc2)cc1,9,-12,25,0.7,74*,0.3
CC(OC(=O)c1cc2sccc2n1C)C(=O)NCC1CCCO1 (stereo unspecified),6,-7,33,0.7,42,0.6
O=C(Nc1ccc(O)cc1)c1ccc(C(=O)c2ccccc2)o1,-14,10,15,0.8,16,0.8
COC(=O)C1=C(C)OC(N)=C(C#N)C1c1ccsc1 (stereo unspecified),16,-12,x,x,x,x
Cc1ccc(C)c(NC(=O)c2ccc(N(C)S(C)(=O)=O)cc2)c1,-6,8,14,0.9,51*,0.5
COc1cccc(-c2nn(-c3ccccc3)cc2C(=O)O)c1,-11,10,7,0.9,15,0.8
CCCCn1nnnc1NCc1ccc(N2CCCC2)cc1,11,-8,38,0.6,71*,0.3
COc1ccc(-n2nnnc2SCC(N)=O)cc1,-2,6,-11,1.1,-15,1.1
Cc1ccc(Sc2cc(Cl)nc(N)n2)cc1,6,-5,4,1,4,1
CN(C)c1ccc(NC(=O)CN2CCC(C(=O)c3ccc(F)cc3)CC2)cc1,16,-17,-9,1.1,2,1
CCOC(=O)c1[nH]nc(-c2cc(CC)c(O)cc2O)c1-c1cscn1,-8,6,42,0.6,34,0.7
O=C(CSc1cn(CCNC(=O)c2cccs2)c2ccccc12)NC1CCCCC1,13,-16,59*,0.4,92*,0.1
Cn1c(SCc2ccccn2)nnc1-c1cnccn1,x,x,10,0.9,6,0.9
CCn1c(SCC(N)=O)nnc1-c1ccco1,4,-2,-21,1.2,-34,1.3
COC(=O)c1ccc(CN(c2ccc(C)cc2)S(=O)(=O)c2ccc3c(c2)OCCO3)o1,1,-1,59*,0.4,74*,0.3
CCOC(=O)c1ccc2c(c1)C(=O)N(C1CCCCC1)C2=O,x,x,-7,1.1,-5,1
COC(=O)COc1ccc(S(=O)(=O)N2CCN(c3ccccc3F)CC2)cc1C,8,-11,43,0.6,26,0.7
O=C(CSc1nc(-c2ccccc2)c(-c2ccccc2)[nH]1)NCc1ccco1,-18,18,37,0.6,50*,0.5
Cc1ccc(NC(=O)CSc2nc(NS(=O)(=O)c3ccccc3)cc(=O)[nH]2)cc1,0,1,23,0.8,61*,0.4
O=C(c1noc2c1CCCC2)N1CCCCC1,x,x,20,0.8,9,0.9
O=C(O)CCc1nc2ccccc2n(CCc2ccccc2)c1=O,8,-8,24,0.8,-4,1
Cc1ccc(N(CC(=O)NCCc2ccccc2)S(=O)(=O)c2c(C)noc2C)cc1,-16,15,84*,0.2,34,0.7
O=C(Nc1cc(Cl)cc(Cl)c1)c1cccc(OC(F)F)c1,26,-25,16,0.8,34,0.7
COC(=O)Nc1snnc1C,-3,0,9,0.9,16,0.8
O=C(CCCn1c(=S)[nH]c2ccsc2c1=O)NCc1ccco1,6,-4,8,0.9,16,0.8

# Source: PubChem (several laboratories)
